From PubChem BioAssay

assay: E. coli acrAB mutant growth effects, primary screen, E. coli filamentation inducers, strain DRC39, OD650, 24 h (AID 1178); conditions: higher = more signal, called active from +8 up or from −8 down;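 also: growth measured as culture turbidity by optical density at 650 nm; test concentration not given here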

z-score, inactive:
COCCOC(=O)N1C(=O)[C@@]2(c3cc(C#CCC(C(=O)OC)C(=O)OC)ccc31)[C@H](C(N)=O)[C@H]1C(=O)O[C@H](c3ccccc3)[C@H](c3ccccc3)N1[C@@H]2c1ccccc1OCCO 0.664
C=C(COC)/C(=C/C[C@@H](OC(C)=O)c1cccc(OCCO)c1)c1cnc2ccccc2c1 -0.672
CC(C)[Si](C#Cc1ccccc1)(O[C@H](c1ccccc1)c1cn(Cc2ccccc2)nn1)C(C)C 1.67
C[C@]1(C(=O)O)c2ccccc2C(=O)N(Cc2cc(C(F)(F)F)cc(C(F)(F)F)c2)[C@H]1c1ccc(CO)cc1 -0.124
[N-]=[N+]=NCc1ccccc1[C@H]1OC(c2ccc(OCCCO)cc2)=N[C@@]1(CCS(=O)(=O)c1ccccc1)C(=O)NCCN1CCOCC1 -0.178
C=CC[C@@]1(C(=O)NCCCOC)N=C(c2ccc(OCCCO)cc2)O[C@@H]1c1ccccc1CN=[N+]=[N-] 0.914
CC(=O)NCCCC[C@@H]1NC(=O)[C@H]2C[C@@H](C(=O)O)[C@@H](c3cccc(OCCO)c3)N2C1=O -0.33
C=CCNC(=O)[C@H]1[C@@H]2C(=O)O[C@@H](c3ccccc3)[C@@H](c3ccccc3)N2[C@@H](c2ccc(O)cc2)[C@]12C(=O)Nc1ccccc12 0.691
Cc1ccc(S[C@]2(C(=O)NC(C)C)CC(=O)N(Cc3ccccc3)[C@@H]2c2ccc(CO)cc2I)cc1 -0.0759
COC(=O)c1ccc(OC)c(/C=C\CC(OC(=O)c2ccncc2)c2ccccc2)c1 (stereo not given) 2.57
COc1ccc([Si](C)(C)[C@H]2[C@H](CC(=O)N(CCO)Cc3ccccc3)O[C@@]3(C(=O)N(Cc4ccc(N5C(=O)c6cccc7cccc5c67)cc4)c4ccccc43)[C@@H]2C)cc1 -0.838
C=C(C)C1CN([C@H](CO)c2ccccc2)C(=O)/C1=C\c1ccccc1 (stereo not given in full) 0.408
C[N+](C)(C)CCCC[C@@H]1NC(=O)[C@H]2C[C@@H](C(=O)NCCCCCN)[C@@H](c3ccc(O)cc3)N2C1=O 0.553
CC(=O)NCCCC[C@@H]1NC(=O)[C@H]2C[C@@H](C(=O)NCCCCCN)[C@@H](c3ccc(O)cc3)N2C1=O -0.496
O=C1c2ccccc2[C@](Cc2ccccc2I)(C(=O)NCCN2CCOCC2)[C@H](c2ccc(CO)cc2)N1Cc1ccccc1C(F)(F)F 0.0398
CCOC(=O)C[C@H]1[C@H](OC(=O)c2ccc(-c3ccccc3)cc2)[C@@H](NC(=O)c2ccc(-c3ccccc3)cc2)c2cc(OCCCO)ccc2N1C(=O)c1ccccc1 -0.168
COC(=O)C1=CC(CCCO)=CC(c2ccc(CN3CCCC3)cc2)N(C)C=C1C(=O)OC (stereo not given) 0.98
CCCC1(C(=O)OC)C=C2C(=C(C(C)C)C(=O)C2C)CN1 (stereo not given) -0.314
C=CCOC(=O)[C@H]1[C@@H]2C(=O)O[C@@H](c3ccccc3)[C@@H](c3ccccc3)N2[C@@H](c2ccc(OCCOC(=O)[C@H]3C[C@H]4C(=O)NCC(=O)N4[C@H]3c3cccc(OCCO)c3)cc2)[C@]12C(=O)Nc1ccc(I)cc12 -0.274
C=CCNC(=O)[C@H]1[C@@H]2C(=O)O[C@@H](c3ccccc3)[C@@H](c3ccccc3)N2[C@@H](c2ccc(O)cc2)[C@]12C(=O)N(C(=O)OCCOC)c1ccc(C#Cc3ccc(OC)cc3)cc12 -1.2
CS(=O)(=O)CCOC(=O)C1=CC(CCCO)=CC(C2CC2)N(Cc2sc3ccccc3c2Cl)C=C1C(=O)OCCS(C)(=O)=O (stereo not given) 0.564
CC(C)(C)OC(=O)CC[C@@]1(C(=O)N2CCOCC2)N=C(c2ccc(OCCCO)cc2)O[C@@H]1c1ccccc1CN=[N+]=[N-] -0.294
CN1C(=O)C2C=CC(C(O)c3ccc(I)cc3)N(N(c3ccccc3)c3ccccc3)C2C1=O (stereo not given) -1.36
CC(C)(C)OC(=O)N1[C@@H](C=C(Br)Br)COC1(C)C 0.559
CCCN1C(=O)[C@@]2(c3ccc([N+](=O)[O-])cc3)CC(=O)N(C3CCCCC3)[C@@H]2c2ccc(CO)cc21 0.197
C=CCNC(=O)[C@H]1[C@@H]2C(=O)O[C@@H](c3ccccc3)[C@@H](c3ccccc3)N2[C@@H](c2ccc(OCCO)cc2)[C@]12C(=O)N(C(=O)OCCOC)c1ccc(C#CCC(C(=O)OC)C(=O)OC)cc12 0.321
CN1C(=O)C2C=CC(C(O)COCc3ccccc3)N(Nc3ccc([N+](=O)[O-])cc3[N+](=O)[O-])C2C1=O (stereo not given) -0.143
COC(=O)C1=CC(c2ccc(CO)cc2)=CC(C2CC2)N(Cc2cc3c(cc2Br)OCO3)C=C1C(=O)OC (stereo not given) 0.164
C=CC[C@H](O)c1ccc(O)c(F)c1 0.117
COc1ccc(C(O)C2C=CC3C(=O)N(c4ccccc4)C(=O)C3N2Nc2ccccc2F)c2ccccc12 (stereo not given) -0.203
C=C(COC)C(=O)CC[C@@H](OC(=O)c1ccccc1-c1ccccc1C(=O)O)c1ccccc1OCCO 0.0796
COC(=O)C(CC#Cc1ccc2c(c1)[C@]1(C(=O)N2)[C@H](C(=O)N2CCCCCCC2)[C@H]2C(=O)O[C@H](c3ccccc3)[C@H](c3ccccc3)N2[C@@H]1c1ccc(OCCO)cc1)C(=O)OC 0.0679
C[C@H]1C2[C@H](Cc3ccccc3)NC(=O)[C@]23C(=O)N[C@@H](Cc2ccccc2)C(=O)N2CCC[C@H]2C(=O)NC/C=C/CC/C=C/C3[C@@H]2O[C@]12C (stereo not given in full) 0.159
CCCC[C@@H](O)C1=C(C)Cn2c(=O)n(-c3ccccc3)c(=O)n2[C@H]1CO 0.514
CC(C)c1ccc(NN2C(C(O)C3CCCCC3)C=CC3C(=O)N(c4ccccc4)C(=O)C32)cc1 (stereo not given) -0.148
